Assay results from PubChem BioAssay (EPA / NIEHS).
Where “and” joins values, the source holds several entries; their conditions need not be identical. Identical values can stand only once. Some compounds were tested as several samples or in several runs, with calls that do not always agree. Calls of active or inactive are those of the source. The calls were made as follows: active = hit-call score of the fitted dose curve at least 0.9, where 1 is the maximum; inactive = score below 0.9.

Key:
[1] = read-out: Vascular cell adhesion molecule 1 (VCAM1), VCAM1 (gene 7412); assay: BSK_BF4T_VCAM1: BioMAP Diversity Plus: BF4T Assay for Vascular cell adhesion molecule 1 (VCAM1) Biomarker Activity (AID 2284249); settings: primary human bronchial epithelial cells with fibroblasts
How it was run: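 Human bronchial epithelial cell and dermal fibroblast co-culture exposed 24 h. VCAM-1 measured by ELISA; parallel SRB total-protein staining for cytotoxicity. Fitted in positive direction relative to DMSO.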

[2] = read-out: Collagen I, COL1A1 (gene 1277); assay: BSK_hDFCGF_CollagenI: BioMAP Diversity Plus: hDFCGF Assay for Collagen I Biomarker Activity (AID 2284250); settings: primary human foreskin fibroblasts
How it was run: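 Primary human foreskin fibroblasts exposed to chemical for 24 h; Collagen I levels measured by ELISA. Cytotoxicity checked by SRB total-protein staining in parallel cultures.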

[3] = read-out: Interferon-inducible T-cell alpha chemoattractant (ITAC), CXCL11 (gene 6373); assay: BSK_hDFCGF_ITAC: BioMAP Diversity Plus: hDFCGF Assay for Interferon-inducible T-cell alpha chemoattractant (ITAC) Biomarker Activity (AID 2284251); settings: primary human foreskin fibroblasts
How it was run: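 ELISA readout of I-TAC after 24 h chemical exposure; human dermal foreskin fibroblast primary cells. Positive-direction fitting vs DMSO baseline. Parallel SRB total-protein staining (0.1% SRB after 10% TCA fixation, 560 nm) flags cytotoxicity.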

[4] = read-out: Plasminogen activator inhibitor-1 (PAI1), SERPINE1 (gene 5054); assay: BSK_KF3CT_PAI1: BioMAP Diversity Plus: KF3CT Assay for Plasminogen activator inhibitor-1 (PAI1) Biomarker Activity (AID 2284252); settings: primary human keratinocytes with fibroblasts
How it was run: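 Human keratinocyte/foreskin fibroblast co-culture dosed for 24 h; PAI-1 measured by ELISA, fitted in positive direction against DMSO baseline. Parallel SRB total-protein staining (0.1% SRB, 560 nm) assesses overt cytotoxicity.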

[5] = read-out: Monocyte Chemoattractant Protein-1 (MCP1), CCL2 (gene 6347); assay: BSK_IMphg_MCP1: BioMAP Diversity Plus: IMphg Assay for Monocyte Chemoattractant Protein-1 (MCP1) Biomarker Activity (AID 2284253); settings: primary human endothelial cells with macrophages
How it was run: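 Human venular endothelial cells co-cultured with macrophages; MCP-1 measured by ELISA 24 hours post-dose and fitted against DMSO. Cytotoxicity monitored by SRB total-protein staining in parallel cultures.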

[6] = read-out: Interleukin-8 (IL8), CXCL8 (gene 3576); assay: BSK_KF3CT_IL8: BioMAP Diversity Plus: KF3CT Assay for Interleukin-8 (IL8) Biomarker Activity (AID 2284254); settings: primary human keratinocytes with fibroblasts
How it was run: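 IL-8 read-out: ELISA, 24 h post-dose, human skin primary co-culture (keratinocytes + foreskin fibroblasts). DMSO = baseline; positive-direction fit.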

[7] = read-out: Macrophage Inflammatory Protein-1 Alpha (MIP1a), CCL3 (gene 6348); assay: BSK_IMphg_MIP1a: BioMAP Diversity Plus: IMphg Assay for Macrophage Inflammatory Protein-1 Alpha (MIP1a) Biomarker Activity (AID 2284255); settings: primary human endothelial cells with macrophages
How it was run: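 Co-culture of human venular endothelial cells and macrophages exposed to compounds for 24 h; MIP-1a measured by ELISA relative to DMSO. Cytotoxicity assessed in parallel cultures by sulforhodamine B total-protein staining at 560 nm.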

[8] = read-out: Plasminogen activator inhibitor-1 (PAI1), SERPINE1 (gene 5054); assay: BSK_MyoF_PAI1: BioMAP Diversity Plus: MyoF Assay for Plasminogen activator inhibitor-1 (PAI1) Biomarker Activity (AID 2284256); settings: primary human lung fibroblasts
How it was run: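 MyoF lung fibroblasts, human primary; compound 24 h; PAI-1 ELISA; positive-direction fit vs DMSO baseline; parallel SRB total-protein staining for cytotoxicity.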

[9] = read-out: CD69, CD69 (gene 969); assay: BSK_IMphg_CD69: BioMAP Diversity Plus: IMphg Assay for CD69 Biomarker Activity (AID 2284257); settings: primary human endothelial cells with macrophages
How it was run: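 Human venular endothelial cells co-cultured with macrophages; CD69 quantified by ELISA 24 h after compound addition. Activity fitted in the positive direction relative to DMSO baseline; cytotoxicity tracked in parallel cultures via SRB total-protein staining.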

[10] = read-out: Eotaxin 3, CCL26 (gene 10344); assay: BSK_BF4T_Eotaxin3: BioMAP Diversity Plus: BF4T Assay for Eotaxin 3 Biomarker Activity (AID 2284258); settings: primary human bronchial epithelial cells with fibroblasts
How it was run: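 Co-culture of human bronchial epithelial cells and dermal fibroblasts, exposed to chemicals for 24 h versus DMSO. Eotaxin-3 quantified by ELISA; cytotoxicity checked in parallel cultures by sulforhodamine B total-protein staining.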

[11] = read-out: Monocyte Chemoattractant Protein-1 (MCP1), CCL2 (gene 6347); assay: BSK_BF4T_MCP1: BioMAP Diversity Plus: BF4T Assay for Monocyte Chemoattractant Protein-1 (MCP1) Biomarker Activity (AID 2284259); settings: primary human bronchial epithelial cells with fibroblasts
How it was run: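 Co-culture of bronchial epithelial cells and dermal fibroblasts dosed with chemical; MCP-1 measured by ELISA 24 h later. Activity fitted in positive direction versus DMSO; cytotoxicity checked by SRB staining in parallel cultures.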

[12] = read-out: Intercellular Adhesion Molecule 1 (ICAM1), ICAM1 (gene 3383); assay: BSK_BF4T_ICAM1: BioMAP Diversity Plus: BF4T Assay for Intercellular Adhesion Molecule 1 (ICAM1) Biomarker Activity (AID 2284260); settings: primary human bronchial epithelial cells with fibroblasts
How it was run: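 Co-culture of human bronchial epithelial cells and dermal fibroblasts exposed 24 h to chemical; cell-surface ICAM-1 quantified by ELISA. Parallel SRB total-protein staining assessed cytotoxicity; activity fitted relative to DMSO.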

[13] = read-out: Interleukin-8 (IL8), CXCL8 (gene 3576); assay: BSK_MyoF_IL8: BioMAP Diversity Plus: MyoF Assay for Interleukin-8 (IL8) Biomarker Activity (AID 2284261); settings: primary human lung fibroblasts
How it was run: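 Lung fibroblasts (human primary) → chemical exposure → 24 h → IL-8 measured by ELISA. Signal increase scored versus DMSO control.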

[14] = read-out: CD90, THY1 (gene 7070); assay: BSK_BF4T_CD90: BioMAP Diversity Plus: BF4T Assay for CD90 Biomarker Activity (AID 2284262); settings: primary human bronchial epithelial cells with fibroblasts
How it was run: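 Co-culture of human bronchial epithelial cells and dermal fibroblasts, 24 h compound exposure. Cell-surface CD90 measured by ELISA relative to DMSO; parallel SRB total-protein staining for cytotoxicity.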

[15] = read-out: Interleukin-8 (IL8), CXCL8 (gene 3576); assay: BSK_BF4T_IL8: BioMAP Diversity Plus: BF4T Assay for Interleukin-8 (IL8) Biomarker Activity (AID 2284263); settings: primary human bronchial epithelial cells with fibroblasts
How it was run: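 Human bronchial epithelial cells with dermal fibroblasts co-culture; IL-8 measured by ELISA 24 hours after dosing, fitted vs DMSO. Cytotoxicity tracked in parallel cultures by SRB total-protein staining.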

[16] = read-out: Interleukin-1 alpha (IL1a), IL1A (gene 3552); assay: BSK_BF4T_IL1a: BioMAP Diversity Plus: BF4T Assay for Interleukin-1 alpha (IL1a) Biomarker Activity (AID 2284264); settings: primary human bronchial epithelial cells with fibroblasts
How it was run: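 Human bronchial epithelial cells co-cultured with dermal fibroblasts, dosed and read at 24 h. Secreted/surface IL-1α quantified by ELISA; gain-of-signal fitted relative to DMSO baseline. Parallel SRB total-protein staining tracked cytotoxicity.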

[17] = read-out: Decorin, DCN (gene 1634); assay: BSK_MyoF_Decorin: BioMAP Diversity Plus: MyoF Assay for Decorin Biomarker Activity (AID 2284265); settings: primary human lung fibroblasts
How it was run: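 ELISA readout of decorin, 24 h post-dosing; primary human lung fibroblast (MyoF) culture; gain-of-signal fit vs DMSO baseline.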

[18] = read-out: KRT18 (gene 3875); assay: BSK_BF4T_Keratin818: BioMAP Diversity Plus: BF4T Assay for Keratin 818 Biomarker Activity (AID 2284266); settings: primary human bronchial epithelial cells with fibroblasts
How it was run: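 Co-culture of human bronchial epithelial cells and dermal fibroblasts, chemical exposure 24 h. Keratin 8/18 measured by ELISA; positive-direction fit vs DMSO. SRB total protein run in parallel cultures for cytotoxicity.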

[19] = BSK_MyoF_SRB: Viability Assessment in the BioMAP Diversity Plus: MyoF Assay (AID 2284267); settings: primary human lung fibroblasts;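 also: total protein by SRB absorbance in parallel cultures as cytotoxicity measure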
How it was run: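 Human lung fibroblasts, 24 h after chemical dosing; total protein measured by 0.1% sulforhodamine B staining after 10% TCA fixation, read at 560 nm, fitted relative to DMSO baseline.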

[20] = read-out: Matrix Metallopeptidase 1 (MMP1), MMP1 (gene 4312); assay: BSK_MyoF_MMP1: BioMAP Diversity Plus: MyoF Assay for Matrix Metallopeptidase 1 (MMP1) Biomarker Activity (AID 2284268); settings: primary human lung fibroblasts
How it was run: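 Cells: human lung fibroblasts. Exposure: 24 h chemical dosing. Detection: ELISA for MMP1. Analysis: upward fitting against DMSO negative control.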

Measured: AC50

C[C@@H]1C[C@H]2[C@@H]3CCC4=CC(=O)C=C[C@]4(C)[C@@]3(F)[C@@H](O)C[C@]2(C)[C@@]1(O)C(=O)COP(=O)(O)O
inactive: [1] | [2] | [3] | [4] | [6] | [8] | [9] | [10] | [11] | [12] | [13] | [14] | [15] | [16] | [17] | [18] | [19] | [20]
active: [3] 1.1 µM | [5] 1.04 µM and 1.15 µM | [7] 946 nM and 574 nM | [10] 951 nM

C=C(C)C(=O)OCCC(F)(F)C(F)(F)C(F)(F)C(F)(F)C(F)(F)C(F)(F)F
inactive: all assays above

FC(F)(I)C(F)(F)C(F)(F)C(F)(F)C(F)(F)C(F)(F)I
inactive: [2] | [13] | [14] | [20]
active: [1] 6.79 µM [middle of 5 runs] | [2] 14 µM and 10.1 µM | [3] 5.16 µM [middle of 5 runs] | [4] 6.91 µM [middle of 5 runs] | [5] 39.8 µM [middle of 5 runs] | [6] 6.35 µM [middle of 5 runs] | [8] 6 µM [middle of 5 runs] | [9] 37.9 µM [middle of 5 runs] | [10] 8.19 µM [middle of 5 runs] | [11] 8.32 µM [middle of 5 runs] | [13] 15 µM and 16.4 µM and 15.6 µM | [14] 6.21 µM | [15] 14.9 µM [middle of 5 runs] | [16] 22.7 µM [middle of 5 runs] | [17] 7.74 µM [middle of 5 runs] | [19] 7.31 µM [middle of 5 runs]

OCCC(F)(F)C(F)(F)C(F)(F)C(F)(F)C(F)(F)C(F)(F)C(F)(F)C(F)(F)F
inactive: [2] | [6] | [7] | [13] | [14] | [15] | [16] | [18] | [20]
active: [1] 8.57 µM and 8 µM | [2] 17.8 µM | [3] 12.4 µM | [4] 15.1 µM and 15.7 µM | [5] 49.6 µM and 45.9 µM | [8] 17.1 µM and 11.1 µM | [9] 30 µM and 7.45 µM | [10] 13.5 µM and 9.61 µM | [11] 21.2 µM and 30 µM | [12] 30 µM | [13] 14.9 µM | [16] 21.5 µM | [17] 15.1 µM and 14.5 µM | [18] 38.6 µM | [19] 15.1 µM and 14.7 µM

CCCCCCCCCCCCCC[N+](C)(C)C
active: [8] 3.69 µM | [13] 9.47 µM | [17] 28.4 µM | [19] 5.25 µM

OCCC(F)(F)C(F)(F)C(F)(F)C(F)(F)C(F)(F)C(F)(F)F
active: [2] 30 µM and 46.9 µM | [3] 55 µM and 57.4 µM | [7] 42.4 µM
inactive: [1] | [4] | [5] | [6] | [7] | [8] | [9] | [10] | [11] | [12] | [13] | [14] | [15] | [16] | [17] | [18] | [19] | [20]

NCC(F)(F)C(F)(F)C(F)(F)C(F)(F)C(F)(F)C(F)(F)C(F)(F)F
active: [3] 12.1 µM | [6] 13.5 µM | [11] 220 nM
inactive: [1] | [2] | [3] | [4] | [5] | [6] | [7] | [8] | [9] | [10] | [11] | [12] | [13] | [14] | [15] | [16] | [17] | [18] | [19] | [20]
